Measurements published in the supplement of paper PMC11417369.
± gives the standard deviation of the averaged measurements. In all, about 25,000 sequences were measured (“ln(normalized median fluorescence intensity)”: median about 8.6, highest 2% from about 10 on). Many of the other results were omitted from the sample, so the highest values are more common in it than they were.

These sequences were tested on PfAP2-EXP AP2 domain (GST-tagged) (assay: gcPBM binding intensity (ln(normalized median fluorescence intensity)); higher = stronger DNA binding).
Method in brief: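 An Agilent 4 × 180k array of primer-extended double-stranded 36-bp intergenic genomic probes, with negative controls, was incubated for 1 h with GST-tagged P. falciparum DNA-binding domains expressed in E. coli. Alexa488 anti-GST antibody detected bound protein, scanned at 488 nm. Binding intensity is the highest Masliner-normalised natural-log median intensity across replicate spots of either probe orientation.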

Sequence	gcPBM binding intensity (ln)
TATTATAGTATATATTGTACATATATATATTTTTTA [XGTACX_site8831]	8.35 ± 0.37
AAAAAAAAAAAAATCACACATATGTATTTATATATA [CACACA_site5790]	8.21 ± 0.46
TATACATATACATATACACACACACCCATAAATAAA [CACACA_site8372]	9.05 ± 0.38
ATAAATTGAAGTAAATTTGACCTTTTTTTTTTTTTT [GTGCAC_negctrl_site354]	8.31 ± 0.27
TCAAAAAAGACACACCGTACATACTATTTGGACAGG [XGTACX_site7699]	8.51 ± 0.36
TTTATAATAAAATTTTTACACACTTTAAAAAAAAAA [CACACA_site8070]	8.07 ± 0.37
AAAAAAAAAAGAAACACACACATATATATATATAAT [CACACA_site5052]	8.61 ± 0.52
AATATATATATATGTGCACACATATATAATATGTAT [CACACA_site716]	8.53 ± 0.28
TATTTTATATTTCATTTGTTATTTTTCTTGGTTCTA [CACACA_negctrl_site33]	8.63 ± 0.57
AATAATAATAGTAATATGTACATATATATATATATA [TGCATGCA_negctrl_site542]	10.1 ± 0.33
AAAATTAAAAATTACTGTACGTATTAGAGAATAAAT [XGTACX_site2567]	8.53 ± 0.32
CATATTTGTTGACACACACACATATTTATATAAATA [CACACA_site7648]	8.74 ± 0.4
ACTAATTACTATAAAACACACATATATTTATTTATA [CACACA_site7263]	8.51 ± 0.34
CATTATTATTAACATACACACGTGTTATATACCCCC [CACACA_site9365]	10.2 ± 0.41
GTGTTTTTTTTAGATTGTACATATATATATATATAT [XGTACX_site4562]	10.3 ± 0.33
TTTTTAATTTACTGTCATAGGTACCTTAACTTATCA [CACACA_negctrl_site1664]	8.72 ± 0.49
ATATTTCAAAATGAAAGTACATATAAAAATTATACA [XGTACX_site3787]	8.31 ± 0.29
AAAAAAAAAAAAAAAAGTACATATATATATAATTAT [XGTACX_site7836]	8.54 ± 0.43
AAAAATAAAATATATACACACATATATATATATATA [CACACA_site2943]	10.2 ± 0.64
TGACCGTTTTAAGAGTGTACAAAAAAAAAAAAAAAA [XGTACX_site4141]	8.21 ± 0.43
TATAAAATGTAATCTGAACACACATATTTTTTTAAT [CACACA_site8521]	8.11 ± 0.37
